Data reported in article PMC5515408, “Sequence-specific DNA binding by MYC/MAX to low-affinity non-E-box motifs”.
Whole data set: some 4,500 sequences, median “log2 normalized fluorescence” near -0.34, cut for the highest 2% near 3.3. Many of the other results were omitted from the sample, so the highest values are more common in it than they were.

Each sequence was assayed against MAX:MAX (p21) (human, UniProt P61244-2 1-151) (assay: protein-binding microarray (anti-MAX antibody); PBM: 15 mM Tris-HCl pH 7.5, 100 mM KCl, 0.075% NP40, 7.5 mM beta-mercaptoethanol, 375 ng/ul BSA, 8 ng/ul poly(dA-dT):(dA-dT), 550 ng complex, 60 min, room tempe; high values mean tight binding). Conditions: protein: recombinant; tags: 6xHis; chain copies: 2; label: 3' end of printed strand (linker) attached to glass slide; dsDNA, one strand shown.
Method in brief: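 Binding, given as log2 normalized fluorescence, was measured on a custom Agilent glass array. The array bore ~5000 unique 12-nt sequences spotted in triplicate and converted to double strands by primer extension. It was incubated with 550 ng of human His-tagged MYC:MAX or MAX:MAX dimers from E. coli for 60 min at room temperature in Tris-KCl buffer, pH 7.5, with NP40, BSA and poly(dA-dT) competitor, and bound protein was detected with anti-MAX and secondary antibodies and scanned at 543 nm.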

MAX:MAX (p21), sequence (P61244 other isoform, or with tags, fused parts or gaps): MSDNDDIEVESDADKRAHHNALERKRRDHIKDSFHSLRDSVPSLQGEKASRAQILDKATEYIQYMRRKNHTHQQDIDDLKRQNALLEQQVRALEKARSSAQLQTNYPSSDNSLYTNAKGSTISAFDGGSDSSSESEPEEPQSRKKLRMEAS

Question: Which binding signal does the source give for “CCGGCTGACACGTTGGATTAATAGCTAAGATTACTATATCGACG” here?
Answer: The binding signal was 3.03 log2 normalized fluorescence.

Question: How did the binding signal turn out when “CCGGCTGAGCATCTGTATTAATAGCTAAGATTACTATATCGACG” was run?
Answer: The binding signal was 0.186 log2 normalized fluorescence.

Question: For “CCGGCTCACACGCGGTTTTAATAGCTAAGATTACTATATCGACG”, which binding signal is on record?
Answer: Its binding signal is 3.17 log2 normalized fluorescence.

Question: “CCGGCTATCACGTGGGATTAATAGCTAAGATTACTATATCGACG” was tested. Which binding signal did it give?
Answer: The binding signal was 3.05 log2 normalized fluorescence.

Question: “CCGGCTGACCGCGAGTATTAATAGCTAAGATTACTATATCGACG” was tested. Which binding signal did it give?
Answer: The binding signal was 1.06 log2 normalized fluorescence.

Question: “CCGGCTGGCACGTGGCATTAATAGCTAAGATTACTATATCGACG” was tested. Which binding signal did it give?
Answer: Its binding signal is 3.03 log2 normalized fluorescence.

Question: How did the binding signal turn out when “CCGGCATTCACGTGGTATTAATAGCTAAGATTACTATATCGACG” was run?
Answer: The binding signal was 3.26 log2 normalized fluorescence.

Question: Which binding signal does the source give for “CCGGCTGGCACGAGGTTTTAATAGCTAAGATTACTATATCGACG” here?
Answer: Its binding signal is 3.28 log2 normalized fluorescence.

Question: “CCGGCTGACCTGATGTATTAATAGCTAAGATTACTATATCGACG” was tested. Which binding signal did it give?
Answer: Its binding signal is 0.381 log2 normalized fluorescence.

Question: How did the binding signal turn out when “CCGGCAGACACGCGATATTAATAGCTAAGATTACTATATCGACG” was run?
Answer: Its binding signal is 2.93 log2 normalized fluorescence.

Question: “CCGGCTGGCACGTGGTGTTAATAGCTAAGATTACTATATCGACG” was tested. Which binding signal did it give?
Answer: Its binding signal is 3.4 log2 normalized fluorescence.

Question: How did the binding signal turn out when “CCGGCCAACACGTTGTATTAATAGCTAAGATTACTATATCGACG” was run?
Answer: Its binding signal is 3.07 log2 normalized fluorescence.

Question: For “CCGGCCGACACGCGGTTTTAATAGCTAAGATTACTATATCGACG”, which binding signal is on record?
Answer: Its binding signal is 3.18 log2 normalized fluorescence.

Question: Which binding signal does the source give for “CCGGCTGTGACGTGGTATTAATAGCTAAGATTACTATATCGACG” here?
Answer: Its binding signal is 1.45 log2 normalized fluorescence.

Question: For “CCGGCTGAGCACAAGTATTAATAGCTAAGATTACTATATCGACG”, which binding signal is on record?
Answer: The binding signal was 0.993 log2 normalized fluorescence.

Question: Which binding signal does the source give for “CCGGCTGACACGTGGGCTTAATAGCTAAGATTACTATATCGACG” here?
Answer: Its binding signal is 3.35 log2 normalized fluorescence.

Question: For “CCGGCTGAGTGTCGGTATTAATAGCTAAGATTACTATATCGACG”, which binding signal is on record?
Answer: The binding signal was -0.348 log2 normalized fluorescence.

Question: “CCGGCTGACACGTGCACTTAATAGCTAAGATTACTATATCGACG” was tested. Which binding signal did it give?
Answer: Its binding signal is 3.13 log2 normalized fluorescence.

Question: “CCGGCTGACACGTGCGATTAATAGCTAAGATTACTATATCGACG” was tested. Which binding signal did it give?
Answer: Its binding signal is 3.02 log2 normalized fluorescence.

Question: “CCGGCTGACCTGTGGTATTAATAGCTAAGATTACTATATCGACG” was tested. Which binding signal did it give?
Answer: The binding signal was 0.594 log2 normalized fluorescence.

Question: Which binding signal does the source give for “CCGGCTGAAACTCGGTATTAATAGCTAAGATTACTATATCGACG” here?
Answer: The binding signal was -0.697 log2 normalized fluorescence.

Question: “CCGGCTGGCACGTGCTATTAATAGCTAAGATTACTATATCGACG” was tested. Which binding signal did it give?
Answer: Its binding signal is 3.25 log2 normalized fluorescence.

Question: Which binding signal does the source give for “CCGGCTGAGACACTGTATTAATAGCTAAGATTACTATATCGACG” here?
Answer: The binding signal was -0.484 log2 normalized fluorescence.

Question: With “CCGGCTGCCGCGTGGTATTAATAGCTAAGATTACTATATCGACG” as the sequence, how does the binding signal read?
Answer: Its binding signal is 3.21 log2 normalized fluorescence.

Question: “CCGGCTGACGTGTCGTATTAATAGCTAAGATTACTATATCGACG” was tested. Which binding signal did it give?
Answer: The binding signal was 1.07 log2 normalized fluorescence.

Question: For “CCGGCTGACACGGTATATTAATAGCTAAGATTACTATATCGACG”, which binding signal is on record?
Answer: The binding signal was 1.17 log2 normalized fluorescence.

Question: “CCGGCAAACACGTGGTATTAATAGCTAAGATTACTATATCGACG” was tested. Which binding signal did it give?
Answer: Its binding signal is 3.01 log2 normalized fluorescence.

Question: “CCGGCACTCACGTGGTATTAATAGCTAAGATTACTATATCGACG” was tested. Which binding signal did it give?
Answer: Its binding signal is 3.13 log2 normalized fluorescence.

Question: “CCGGCTGACACGCGGTATTAATAGCTAAGATTACTATATCGACG” was tested. Which binding signal did it give?
Answer: Its binding signal is 3.1 log2 normalized fluorescence.

Question: Which binding signal does the source give for “CCGGCTGATTCACGGTATTAATAGCTAAGATTACTATATCGACG” here?
Answer: Its binding signal is 0.000807 log2 normalized fluorescence.

Question: How did the binding signal turn out when “CCGGCTGACGCGTGGTTTTAATAGCTAAGATTACTATATCGACG” was run?
Answer: Its binding signal is 3.21 log2 normalized fluorescence.

Question: How did the binding signal turn out when “CCGGCTGACACGGCTTATTAATAGCTAAGATTACTATATCGACG” was run?
Answer: Its binding signal is 0.66 log2 normalized fluorescence.

Question: How did the binding signal turn out when “CCGGCTGACACGTGGCGTTAATAGCTAAGATTACTATATCGACG” was run?
Answer: Its binding signal is 3.2 log2 normalized fluorescence.

Question: For “CCGGCTGACACACGGTCTTAATAGCTAAGATTACTATATCGACG”, which binding signal is on record?
Answer: Its binding signal is 1.84 log2 normalized fluorescence.

Question: How did the binding signal turn out when “CCGGCGAGCACGTGGTATTAATAGCTAAGATTACTATATCGACG” was run?
Answer: Its binding signal is 3 log2 normalized fluorescence.

Question: How did the binding signal turn out when “CCGGCTGACGTACAGTATTAATAGCTAAGATTACTATATCGACG” was run?
Answer: The binding signal was -0.0346 log2 normalized fluorescence.

Question: Which binding signal does the source give for “CCGGCGCCCACGTGGTATTAATAGCTAAGATTACTATATCGACG” here?
Answer: The binding signal was 3.43 log2 normalized fluorescence.

Question: Which binding signal does the source give for “CCGGCCGGCACGTGGTGTTAATAGCTAAGATTACTATATCGACG” here?
Answer: The binding signal was 3.21 log2 normalized fluorescence.

Question: With “CCGGCTGAAGAGTGGTATTAATAGCTAAGATTACTATATCGACG” as the sequence, how does the binding signal read?
Answer: Its binding signal is 0.0783 log2 normalized fluorescence.

Question: How did the binding signal turn out when “CCGGCTGACAAAGTGTATTAATAGCTAAGATTACTATATCGACG” was run?
Answer: The binding signal was -0.349 log2 normalized fluorescence.

Question: Which binding signal does the source give for “CCGGCTCTCACGTGGTATTAATAGCTAAGATTACTATATCGACG” here?
Answer: The binding signal was 3.5 log2 normalized fluorescence.

Question: With “CCGGCTTAGACGTGGTATTAATAGCTAAGATTACTATATCGACG” as the sequence, how does the binding signal read?
Answer: Its binding signal is 1.04 log2 normalized fluorescence.

Question: For “CCGGCCGCCACGTGGTCTTAATAGCTAAGATTACTATATCGACG”, which binding signal is on record?
Answer: The binding signal was 3.44 log2 normalized fluorescence.

Question: Which binding signal does the source give for “CCGGCCCCCACGTGGTATTAATAGCTAAGATTACTATATCGACG” here?
Answer: The binding signal was 3.4 log2 normalized fluorescence.

Question: “CCGGCCGCCACGTAGTATTAATAGCTAAGATTACTATATCGACG” was tested. Which binding signal did it give?
Answer: Its binding signal is 1.58 log2 normalized fluorescence.

Question: Which binding signal does the source give for “CCGGCTCACACGTGGTATTAATAGCTAAGATTACTATATCGACG” here?
Answer: Its binding signal is 3.33 log2 normalized fluorescence.

Question: For “CCGGCGAACACGTAGTATTAATAGCTAAGATTACTATATCGACG”, which binding signal is on record?
Answer: The binding signal was 2.25 log2 normalized fluorescence.

Question: With “CCGGCTGAGTTACGGTATTAATAGCTAAGATTACTATATCGACG” as the sequence, how does the binding signal read?
Answer: The binding signal was -0.516 log2 normalized fluorescence.

Question: For “CCGGCTCACACGTTTTATTAATAGCTAAGATTACTATATCGACG”, which binding signal is on record?
Answer: Its binding signal is 3.25 log2 normalized fluorescence.

Question: “CCGGCTGAGGGGGAGTATTAATAGCTAAGATTACTATATCGACG” was tested. Which binding signal did it give?
Answer: Its binding signal is 1.48 log2 normalized fluorescence.

Question: “CCGGCTGACACAGGGTATTAATAGCTAAGATTACTATATCGACG” was tested. Which binding signal did it give?
Answer: Its binding signal is 0.747 log2 normalized fluorescence.

Question: Which binding signal does the source give for “CCGGCTGACACGTGACATTAATAGCTAAGATTACTATATCGACG” here?
Answer: Its binding signal is 3.44 log2 normalized fluorescence.

Question: Which binding signal does the source give for “CCGGCTGAACTCGGGTATTAATAGCTAAGATTACTATATCGACG” here?
Answer: The binding signal was -0.618 log2 normalized fluorescence.
